# Measurements published in PubChem BioAssay AID1861 (The Scripps Research Institute Molecular Screening Center, 2009).
# About 3,100 (1.1%) of roughly 290,000 compounds were called active. Rule as the data show it: active = inhibition above about 16% (passing the limit was not always enough); inactive = the rest. Many of the other results were omitted from the sample, so actives are more common in it than they were.
# Molecular target: Neuropeptides B/W receptor type 1 (Homo sapiens) (UniProt P48145)
# Sequence (P48145 whole entry, looked up): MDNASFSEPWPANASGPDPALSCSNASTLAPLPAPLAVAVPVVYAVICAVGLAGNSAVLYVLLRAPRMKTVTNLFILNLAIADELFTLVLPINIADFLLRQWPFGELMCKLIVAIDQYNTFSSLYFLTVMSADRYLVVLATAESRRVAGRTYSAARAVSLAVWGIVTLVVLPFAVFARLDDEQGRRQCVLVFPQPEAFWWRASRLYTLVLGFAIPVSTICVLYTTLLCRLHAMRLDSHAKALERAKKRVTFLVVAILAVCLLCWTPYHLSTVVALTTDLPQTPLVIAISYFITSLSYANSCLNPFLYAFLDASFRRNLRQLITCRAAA
# Test: blockers of human neuropeptide B/W receptor 1 – cell-based, fluorescence, single concentration, primary screen (AID 1861);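 also: cells stimulated with the agonist NPW; 0% = agonist with vehicle and 100% = vehicle without agonist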
# Details: GPR7-expressing cells, fluorescence antagonist assay; at 4.4 µM; active compounds read high
row,SMILES,inhibition
1,CC1CCCN(CCCNC(=O)CN2C(=O)COc3ccc(S(=O)(=O)N4CCOCC4)cc32)C1 (stereo not given),-10.9% (inactive)
2,O=C(CN1C(=O)/C(=C/c2ccccc2F)Sc2ccccc21)NCc1cccnc1,40.7% (active)
3,Cc1cc(C(=O)NCCc2ccc(Cl)cc2)c(C)o1,-6.42% (inactive)
4,CCN1C(=NCc2ccc(OC)cc2)N[C@@H](CCc2ccccc2)[C@H](C(=O)NCc2ccc(OC)cc2)[C@H]1C,14% (inactive)
5,O=C1c2ccccc2S(=O)(=O)N1CC(O)Cn1c2ccccc2c2ccccc21 (stereo not given),27.4% (inactive)
6,O=C(COC(=O)c1ccc(F)cc1)NCCCc1ccccc1,12.2% (inactive)
7,Cc1cc(C)nc(N/N=C/c2ccc([N+](=O)[O-])o2)n1,-3.49% (inactive)
8,Cc1cnc(CN(C)C(=O)C2CCC(=O)N(CCc3cccc(F)c3)C2)[nH]1 (stereo not given),-18.8% (inactive)
9,O=C(CN1C(=O)/C(=C\c2ccc(C(F)(F)F)cc2)Sc2ccccc21)NCc1ccco1,5.13% (inactive)
10,COc1ccc(C2CC(c3ccccc3)Nc3ncnn32)cc1 (stereo not given),12.2% (inactive)
11,CCN(CC)S(=O)(=O)c1ccc(C(=O)N2CCN(C3=NS(=O)(=O)c4ccccc43)CC2)cc1,-4.91% (inactive)
12,COc1ccccc1N(CC(=O)N/N=C(\C)c1ccccc1O)S(=O)(=O)c1ccc(C)cc1,-9.35% (inactive)
13,Cc1ccccc1Nc1nnc(SCC(=O)c2cc3ccccc3o2)s1,28% (active)
14,CCCOc1ccccc1C1CC(=O)Nc2cc3c(cc21)OCO3 (stereo not given),23.7% (active)
15,COc1ccc(C(=O)NC(C)c2nccs2)cc1OC1CCN(C(C)C)CC1 (stereo not given),-9.73% (inactive)
16,CC(=O)c1cccc(NC(=O)c2ccncc2)c1,-7.93% (inactive)
17,O=C(C[n+]1ccccc1)N/N=C/c1ccc(O)cc1,-1.15% (inactive)
18,CC(=O)N1CCN(c2ccccc2NC(=S)NC(=O)c2cc3ccccc3o2)CC1,-12.1% (inactive)
19,c1ccc(C2CNCc3c2ccc2ccccc32)cc1 (stereo not given),38.9% (active)
20,COc1ccc(S(=O)(=O)Nc2cccnc2)c(Cl)c1Cl,4.69% (inactive)

row,SMILES,inhibition
1,CCn1c(SCC(=O)Nc2ccc3c(c2)OCCO3)nnc1-c1ccncc1,-4.19% (inactive)
2,CCc1ccc(NC(=O)CN2C(=O)COc3ccc(S(=O)(=O)N4CCCC4)cc32)cc1,-5.64% (inactive)
3,CC(=O)NCCC(=O)Nc1cc(S(=O)(=O)N2CCCCC2)ccc1Oc1cccc(C)c1,9.48% (inactive)
4,Cc1cc(=O)oc(C)c1C(=O)NC1CC(C)(C)NC(C)(C)C1,6.27% (inactive)
5,S=C(NCCCc1ccccc1)Nc1ccc(Br)cc1,-16.1% (inactive)
6,Cc1ccc(-c2nc(SCC(=O)Nc3ccccc3OC(F)F)c3c(C)c(C(=O)O)sc3n2)cc1,29.8% (active)
7,Cc1cccc(-n2c(SCC(=O)Nc3cccc(S(=O)(=O)NC4=NCCCCC4)c3)nc3ccccc3c2=O)c1C,27.4% (active)
8,O=C(CC(=O)Nc1ccc(Cl)c(Cl)c1)N/N=C/c1ccc(O)cc1,24.6% (active)
9,COc1ccc([N+](=O)[O-])cc1N(CC(O)Cn1nnc2ccccc21)S(=O)(=O)c1ccc(C)cc1 (stereo not given),-11.4% (inactive)
10,CC(C(=O)N1CCN(c2ccccc2F)CC1)c1ccc([N+](=O)[O-])cc1 (stereo not given),35.6% (active)
11,O=C(NCCCN1CCOCC1)c1cc(-c2ccccc2F)no1,-6.4% (inactive)
12,O=C(c1ccco1)N1CCN(Cc2cccc(C(F)(F)F)c2)CC1,-13.2% (inactive)
13,Nc1nc(NCc2ccccc2)n(-c2ccccc2)n1,-7.72% (inactive)
14,COC(=O)CN1C(=O)[C@H]2[C@@H](/C=C/c3ccccc3)N3C(=O)CN(CC4CC4)C(=O)[C@@]3(Cc3ccccc3)[C@H]2C1=O,-2.59% (inactive)
15,Cn1cc([N+](=O)[O-])c(C(=O)Nc2cnn(Cc3ccc(F)cc3)c2)n1,-7.64% (inactive)
16,O=C(COC(=O)c1ccc(F)cc1)Nc1nc2ccc([N+](=O)[O-])cc2s1,-8.84% (inactive)
17,COc1cc(OC)cc(C(=O)N[C@H](C(=O)OCC(=O)NC(C)c2ccccc2)C(C)C)c1 (stereo not given in full),34.5% (active)
18,O=C1CCC([N+](=O)[O-])C(c2ccccc2Br)N1 (stereo not given),-13.4% (inactive)
19,Cc1nn(C)cc1S(=O)(=O)N1CCN(c2ccc(F)cc2)CC1,-4.94% (inactive)
20,O=C(c1cc2ccccc2o1)N1CCN(Cc2ccccc2)CC1,-6.86% (inactive)

row,SMILES,inhibition
1,CCN1CCN(c2ccc(S(=O)(=O)N3CCCCC3)cc2NC(=O)Cc2c(Cl)cccc2Cl)CC1,1.74% (inactive)
2,c1ccc2c(c1)CCc1snnc1-2,-15.5% (inactive)
3,CCOC(CNC(=O)C1CCN(S(=O)(=O)c2ccc3nc4c(c(C(=O)O)c3c2)CC(C)CC4)CC1)OCC (stereo not given),-21.9% (inactive)
4,O=C(NCC(=O)N(c1ccccc1)C(C(=O)NCC1CCCO1)c1ccccc1)c1cccs1 (stereo not given),-0.97% (inactive)
5,Clc1ccc(-c2cc(-c3ccccn3)on2)c(Cl)c1,-1.76% (inactive)
6,COc1ccc(CNC(=O)COc2cccnc2[N+](=O)[O-])cc1,5.06% (inactive)
7,O=C(COc1ccc(S(=O)(=O)N2CCOCC2)cc1Cl)N1CCOCC1,-13.2% (inactive)
8,COc1ccccc1/C=N\Nc1cc(C)nc(-n2nc(C)cc2C)n1,-14.4% (inactive)
9,CC1(c2ccc(Cl)cc2)NC(=O)N(CC(=O)c2ccc3c(c2)OCO3)C1=O (stereo not given),-6.7% (inactive)
10,Cc1ccc(NC(=S)N(CCCN2CCC(C)CC2)Cc2ccco2)cc1,26.8% (active)
11,COCCN1C(=O)C(=O)/C(=C(/O)c2ccc(S(=O)(=O)N3CCCCC3)cc2)C1c1ccc(OC)c(OC)c1 (stereo not given),-6.88% (inactive)
12,CC1(C)CC(CNCCC(c2ccc(F)cc2)c2ccco2)CCO1 (stereo not given),27.9% (active)
13,COc1ccc(C(=O)CCC(=O)Nc2cccnc2)c(OC)c1,2.52% (inactive)
14,COC(=O)c1ccc(N2CCOCC2)c(NC(=O)c2ccc3c(c2)OCCO3)c1,-10.5% (inactive)
15,CCOc1ccc(CN2CCC(n3nccc3NC(=O)C3CC3)CC2)cc1CO,1.55% (inactive)
16,CC1CCN(S(=O)(=O)c2ccc(S(=O)(=O)NCc3ccco3)cc2)CC1,19.6% (active)
17,N#CC1=C(SCc2ccc(C#N)cc2)N=C(N)C(c2nc(-c3ccccc3)cs2)C12CCCCC2 (stereo not given),28.4% (active)
18,CCN(CC)c1ccc(C2C3CCCCC3(O)CCN2CC(=O)Nc2ccccc2)cc1 (stereo not given),0.06% (inactive)
19,O=C(NC1CCCC1)C(c1ccco1)N(C(=O)c1csnn1)c1ccccc1 (stereo not given),-7.05% (inactive)
20,CCCCNC(=O)CSc1nc2ccc(NC(=O)CSc3nnc(COc4ccccc4C)n3C)cc2s1,8.43% (inactive)
